In ChEMBL document CHEMBL4513216, “Probing the Open Global Health Chemical Diversity Library for Multistage-Active Starting Points for Next-Generation Antimalarials” (ACS Infect Dis, 2020):
Among all 69,000 compounds or so, about 8,600 (12%) showed an effect of 50% or more. For the sample, strong results were picked, then their nearest neighbours and some compounds at random.

These compounds were tested on Plasmodium berghei (assay: Screen against P. berghei liver stage (PbLuc), transformed with Luciferase, at 10uM). Conditions: tested at 10 uM.
Format: functional, HepG2

| Compound | INHIBITION [%] |
| --- | --- |
| O=C(NC1CCC1)[C@@H]1C[C@@H]2CCN(Cc3cccs3)C[C@@H]2O1 | 50 |
| O=C(CN1CCCC1Cn1cncn1)Nc1ccc(Cl)cn1 (centres undefined) | 80 |
| Cc1cc(CN2CCCC(Cn3cncn3)C2)on1 (centres undefined) | 35.3 |
| COc1ccc(Cl)c(NCC(=O)NCC(=O)N2CCCC2)c1 | 24.1 |
| CCn1cc(CNCc2ccc(C(=O)OC)cc2)c(C)n1 | 39.7 |
| O=c1cc(N2CCNCC2)cnn1Cc1noc(C2CCCC2)n1 | 78.6 |
| O=C(COc1ccc(-n2cccn2)nn1)N1CCCC1 | -66.4 |
| CCc1noc(C(C)N2CCN(CC)CC2)n1 (centres undefined) | -54.6 |
| COc1ccc(S(=O)(=O)NCC(O)c2sccc2C)cc1Cl (centres undefined) | 51.7 |
| CC1CCN(CC(=O)NC2CCN(C(C)c3ccccc3)CC2)CC1 (centres undefined) | -1.845 |
| CCS(=O)(=O)N1CCC2(CCN(Cc3ccc(C)o3)C2)C1 (centres undefined) | 13.1 |
| Cn1cncc1-c1nnc([C@H]2CCN(Cc3ccc(F)c(F)c3)C2)o1 | 11.4 |
| CS(=O)(=O)N1CCO[C@@H]2CN(Cc3ccncc3)C[C@@H]2C1 | 18.5 |
| Cc1cc(C[C@@H]2COC[C@H]2NCc2ccc(C)c(C)c2)on1 | 1.5 |
| O=C(O)c1cc2c(nc1-c1ccsc1)CCN(C1CCOC1)CC2 (centres undefined) | 11.3 |
| O=C1CCCN1CCCNCc1cc(O)c2cccc(Cl)c2n1 | -13.4 |
| N#CCCn1cnc2c(Br)cc(Br)cc2c1=O | 44.2 |
| Cc1nc(N(C)C2CCCCC2)ncc1C(C)NC(=O)c1cccnc1 (centres undefined) | 77.5 |
| O=C(CNC(=O)c1cnccn1)Nc1ncc[nH]1 | 71.2 |
| Cc1cc(-c2cnn(CCNC(=O)C3CCCO3)c2C2CC2)on1 (centres undefined) | 40.4 |
| COCCN1CCc2cc(C(=O)N(C)C)c(NC(C)C)nc2CC1 | 18.1 |
| O=C(Nc1cccnc1)[C@H]1C[C@H]2CN(S(=O)(=O)C3CC3)C[C@@H]1O2 | 48.6 |
| CC(C(=O)NCCN1CCN(C)CC1)n1cncn1 (centres undefined) | 34.7 |
| CC(=O)N1CCC(c2nc3ccc(C)cn3n2)CC1 | 1.7 |
| CC1CN(C)CCN1C(=O)c1cccn1Cc1cccnc1 (centres undefined) | 17.9 |
| CNc1nccc(-c2cnc3sc(C)c(C)n3c2=O)n1 | -4.82 |
| CN(C)S(=O)(=O)N1CC[C@]2(O)CCN(CCc3cccc(F)c3)C[C@@H]2C1 | 3.96 |

| Compound | INHIBITION [%] |
| --- | --- |
| Cn1ccc(NCc2cc3cc(F)ccc3o2)n1 | -18 |
| CCOCCCNC(=O)c1cn(CC)nc1C | 11.8 |
| CCOCC1CN(C(=O)Cc2ccccn2)Cc2c1cnn2CC (centres undefined) | 42.7 |
| CN1CC(c2ccccc2)CC12CCN(C(=O)c1ccc(Cl)cn1)CC2 (centres undefined) | 28.5 |
| CC(C)N1CCC(C(=O)N2CCC(c3ccc(F)cc3)C2)CC1 (centres undefined) | 73 |
| CCc1n[nH]c(=O)c(C(=O)N2CCOC3(CCCC3)C2)c1CC | 48.2 |
| CCOC1CC2(CCN(Cc3cccn3C)CC2)C1 | 29 |
| O=C(c1ccc2c(c1)CCCC2)N1CCCC(n2cncn2)C1 (centres undefined) | 19.6 |
| CCn1nc(C)c(C(=O)N2C[C@@H](CN(C)CCOC)[C@@H](CO)C2)c1C | 20 |
| CCn1nc(CNC(=O)C2CCCN(C(=O)COC)C2)c2ccccc21 (centres undefined) | 10.5 |
| CSCCc1ccc(NC(=O)NCc2ccnc(N(C)C)c2)cc1 | 72.85 |
| Cc1nc(C)n(CC2CCCN(Cc3cccnc3)C2)n1 (centres undefined) | -14.6 |
| CCS(=O)(=O)N1CCc2nc(C3CCN(C(=O)C4CC4)C3)nc(O)c2C1 (centres undefined) | 30.4 |
| O=S(=O)(c1cccs1)N1CCCC2(COCCN(c3cccnc3)C2)C1 (centres undefined) | 82.3 |
| CNC(=O)c1cn[nH]c1C1CCN(Cc2ccccc2F)C1 (centres undefined) | -10.5 |
| CC(OCC1CC1)C(=O)NCCC(=O)Nc1ccccn1 (centres undefined) | 1.74 |
| Cc1cccc(N2CCCC3(C2)CN(c2nncs2)CCO3)c1 (centres undefined) | 38.5 |
| O=C1COC2(CCN(CC3CCOCC3)CC2)CN1Cc1ccccn1 | 27.4 |
| CC(=O)N1CCC2(CCCN2Cc2cnn(C)c2)CC1 | -26 |
| COc1ccc(CN2CCN(Cc3nccn3C)C(C)C2)cc1F (centres undefined) | -85.6 |
| O=C(O)c1ccc2c(CN3CCOCC3)c[nH]c2c1 | 56.5 |
| CCCC(=O)N1CCC(C(=O)NCCNc2ncccn2)CC1 | 21.6 |
| Cc1nc(CNC(=O)c2cc(COc3ccccc3F)[nH]n2)n[nH]1 | 17 |
| CN(Cc1cccc(C#N)c1)c1ncc(C(N)=O)cc1Cl | 66.3 |
| COc1cc(N2CC[C@H](O)[C@@H]2Cc2cccnc2)ncn1 | 6.6 |
| O=C(CCN1CCCC1c1cccc2c1OCCO2)N1CCOCC1 (centres undefined) | 57.7 |
| CC(C1CC1)N(C)C(=O)CCn1cccn1 (centres undefined) | 49 |
